About 83,000 compounds went through this panel and 20% of them were active in at least one assay; those are over-represented in the sample as a whole.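 96-well plates, one dose, 48 hours. Percent growth reported; active if below 10.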 The source made the active and inactive calls.
What was measured:
Assay in all cases: NCI-60 one-dose screen, 48 h (100 = growth as untreated, 0 = no growth, -100 = all killed)
Details in all cases: 10 µM unless noted
HCT-15 colon = tested on: HCT-15 colon
HT29 colon = tested on: HT29 colon
SNB-75 CNS = tested on: SNB-75 CNS
SNB-19 CNS = tested on: SNB-19 CNS
U251 CNS = tested on: U251 CNS
PC-3 prostate = tested on: PC-3 prostate
SK-MEL-5 melanoma = tested on: SK-MEL-5 melanoma
UACC-62 melanoma = tested on: UACC-62 melanoma
LOX IMVI melanoma = tested on: LOX IMVI melanoma
SK-MEL-28 melanoma = tested on: SK-MEL-28 melanoma
SK-MEL-2 melanoma = tested on: SK-MEL-2 melanoma
EKVX NSCLC = tested on: EKVX NSCLC
SN12C renal = tested on: SN12C renal
UO-31 renal = tested on: UO-31 renal
TK-10 renal = tested on: TK-10 renal
CAKI-1 renal = tested on: CAKI-1 renal
A498 renal = tested on: A498 renal
CCRF-CEM leukemia = tested on: CCRF-CEM leukemia
MOLT-4 leukemia = tested on: MOLT-4 leukemia
ACHN renal = tested on: ACHN renal

Measured: growth

N#C/C(=C\c1ccc2ccccc2c1)c1cc2ccccc2[nH]1
inactive: HCT-15 colon 22.5% | HT29 colon 10.9% | SNB-75 CNS 35.6% | SNB-19 CNS 43.8% | U251 CNS 27.8% | PC-3 prostate 33% | SK-MEL-5 melanoma 35.3% | UACC-62 melanoma 32.2% | LOX IMVI melanoma 32.3% | SK-MEL-28 melanoma 55.3% | SK-MEL-2 melanoma 43.5% | EKVX NSCLC 55.3% | SN12C renal 49.8% | UO-31 renal 49% | TK-10 renal 75.6% | CAKI-1 renal 38.1% | A498 renal 33.7% | CCRF-CEM leukemia 18.5% | MOLT-4 leukemia 29%

C1=C(N2CCCC2)CCC1
inactive: HCT-15 colon 104% | HT29 colon 103% | SNB-75 CNS 93.2% | SNB-19 CNS 111% | U251 CNS 99.4% | PC-3 prostate 77.8% | SK-MEL-5 melanoma 95.5% | UACC-62 melanoma 103% | LOX IMVI melanoma 97.4% | SK-MEL-28 melanoma 110% | SK-MEL-2 melanoma 112% | EKVX NSCLC 95.2% | SN12C renal 98.1% | UO-31 renal 73.5% | TK-10 renal 121% | CAKI-1 renal 79.1% | A498 renal 109% | CCRF-CEM leukemia 106% | MOLT-4 leukemia 96.6%

CCOC(=O)c1[nH]c(=O)c2c(C)nc(-c3ccccc3)cc2c1O
inactive: HCT-15 colon 100% | HT29 colon 113% | SNB-75 CNS 118% | SNB-19 CNS 104% | U251 CNS 117% | PC-3 prostate 72.1% | SK-MEL-5 melanoma 96.7% | UACC-62 melanoma 109% | LOX IMVI melanoma 112% | SK-MEL-28 melanoma 105% | SK-MEL-2 melanoma 84.8% | EKVX NSCLC 98.8% | SN12C renal 88.8% | UO-31 renal 90% | TK-10 renal 178% | CAKI-1 renal 109% | A498 renal 72.6% | CCRF-CEM leukemia 91.8% | MOLT-4 leukemia 98.1%

O=C(/C=C/c1ccc(Cl)cc1)c1cccc(Nc2nc(Nc3ccccc3)nc(Nc3ccccc3)n2)c1
inactive: HCT-15 colon 83.9% | HT29 colon 99.1% | SNB-75 CNS 71.9% | SNB-19 CNS 111% | U251 CNS 82.7% | PC-3 prostate 87.9% | SK-MEL-5 melanoma 85.6% | UACC-62 melanoma 96.9% | LOX IMVI melanoma 88.2% | SK-MEL-28 melanoma 100% | SK-MEL-2 melanoma 45.7% | EKVX NSCLC 106% | SN12C renal 102% | UO-31 renal 61.8% | TK-10 renal 92.6% | A498 renal 95.2% | CCRF-CEM leukemia 76.2% | MOLT-4 leukemia 61.7%

Brc1ccc(-n2cc(-c3nn[nH]n3)c(-c3cccs3)n2)cc1
inactive: HCT-15 colon 95.3% | HT29 colon 113% | SNB-75 CNS 92.5% | SNB-19 CNS 90.9% | U251 CNS 93% | PC-3 prostate 98.9% | SK-MEL-5 melanoma 101% | UACC-62 melanoma 92.7% | LOX IMVI melanoma 101% | SK-MEL-28 melanoma 103% | SK-MEL-2 melanoma 101% | SN12C renal 88.9% | UO-31 renal 63.7% | TK-10 renal 104% | ACHN renal 89.4% | CAKI-1 renal 91.1% | A498 renal 81.5% | CCRF-CEM leukemia 103% | MOLT-4 leukemia 101%

N=C(N)c1ccc(-c2ccc(-c3ccc(Cl)cc3)s2)nc1
active: HCT-15 colon -78.1% | HT29 colon -38.1% | U251 CNS -68.1% | PC-3 prostate -75.3% | LOX IMVI melanoma -89% | ACHN renal -75.9% | CAKI-1 renal -65% | CCRF-CEM leukemia -45.8% | MOLT-4 leukemia -57.8%
inactive: SNB-75 CNS 95.8% | SNB-19 CNS 49.9% | SK-MEL-5 melanoma 82.8% | UACC-62 melanoma 89.9% | SK-MEL-28 melanoma 108% | SK-MEL-2 melanoma 103% | SN12C renal 52.5% | UO-31 renal 44.6% | TK-10 renal 103% | A498 renal 84.5%

COc1ccc(-c2nn(-c3ccccc3)cc2/C=C2/SC(=S)N(C)C2=O)cc1
active: U251 CNS 8.95%
inactive: HCT-15 colon 74.2% | HT29 colon 64.6% | SNB-75 CNS 33.3% | SNB-19 CNS 60.7% | PC-3 prostate 84.9% | SK-MEL-5 melanoma 98.5% | UACC-62 melanoma 86% | LOX IMVI melanoma 77.1% | SK-MEL-28 melanoma 108% | SK-MEL-2 melanoma 108% | EKVX NSCLC 74.4% | SN12C renal 34.2% | UO-31 renal 16% | TK-10 renal 27.7% | CAKI-1 renal 38.5% | A498 renal 96.9% | CCRF-CEM leukemia 49.6% | MOLT-4 leukemia 81.3%

C=C1C(=O)O[C@H]2[C@H]1CC/C(COC(=O)CCSCCC(=O)OC/C1=C/CC[C@@]3(C)O[C@H]3[C@H]3OC(=O)C(=C)[C@@H]3CC1)=C\CC[C@@]1(C)O[C@@H]21
inactive: SNB-75 CNS 48.6% | SNB-19 CNS 55% | SK-MEL-5 melanoma 54.3% | SK-MEL-2 melanoma 23.8% | A498 renal 69.8%
active: HCT-15 colon -6.34% | HT29 colon -9.93% | U251 CNS 6.76% | PC-3 prostate -14.5% | UACC-62 melanoma -67% | LOX IMVI melanoma -79.3% | SK-MEL-28 melanoma -35.6% | SN12C renal 0.113% | UO-31 renal -49.4% | TK-10 renal -3.89% | ACHN renal -12% | CAKI-1 renal 4.51% | CCRF-CEM leukemia -24.8% | MOLT-4 leukemia -25.7%

O=C(c1ccc(-c2ccccc2)cc1)c1ccc([N+](=O)[O-])cc1
inactive: HCT-15 colon 103% | HT29 colon 104% | SNB-75 CNS 105% | SNB-19 CNS 101% | U251 CNS 99% | PC-3 prostate 86.7% | SK-MEL-5 melanoma 97.3% | UACC-62 melanoma 92.7% | LOX IMVI melanoma 98.4% | SK-MEL-28 melanoma 122% | SK-MEL-2 melanoma 104% | EKVX NSCLC 98% | SN12C renal 104% | UO-31 renal 97.5% | TK-10 renal 124% | CAKI-1 renal 88.1% | A498 renal 124% | CCRF-CEM leukemia 89% | MOLT-4 leukemia 52.6%

Cc1ccc(-c2nc(N3CCNCC3)c3oc(-c4ccccc4)nc3n2)cc1
active: HCT-15 colon -77.7% | HT29 colon -93.8% | U251 CNS -98.2% | PC-3 prostate -81.5% | LOX IMVI melanoma -89.1% | SK-MEL-28 melanoma -81.3% | SN12C renal -84.3% | UO-31 renal -90.6% | TK-10 renal -98.6% | ACHN renal -99.8% | CCRF-CEM leukemia -76% | MOLT-4 leukemia -68.8%
inactive: SNB-75 CNS 85.4% | SNB-19 CNS 16.7% | SK-MEL-5 melanoma 70.9% | UACC-62 melanoma 91.3% | SK-MEL-2 melanoma 61.2% | CAKI-1 renal 40.5% | A498 renal 95.7%

CCN1CCN(Cc2cn(CC(=O)Nc3ccc4c(ccn4Cc4ccccc4)c3)nn2)CC1
active: CCRF-CEM leukemia 7.79%
inactive: HCT-15 colon 109% | HT29 colon 102% | SNB-75 CNS 86.8% | SNB-19 CNS 98.4% | U251 CNS 96.6% | PC-3 prostate 96.4% | SK-MEL-5 melanoma 99.9% | UACC-62 melanoma 95% | LOX IMVI melanoma 103% | SK-MEL-28 melanoma 105% | SK-MEL-2 melanoma 106% | EKVX NSCLC 106% | SN12C renal 104% | UO-31 renal 81.3% | TK-10 renal 99.2% | CAKI-1 renal 86.7% | A498 renal 108% | MOLT-4 leukemia 101%

N#Cc1cccc(NC(=O)c2oc3ccccc3c2-c2cnn(-c3ccccc3)c2)c1
inactive: HCT-15 colon 74.1% [50 µM] | HT29 colon 85.5% [50 µM] | SNB-75 CNS 86.3% [50 µM] | SNB-19 CNS 84.2% [50 µM] | U251 CNS 85.3% [50 µM] | SK-MEL-5 melanoma 67.7% [50 µM] | UACC-62 melanoma 75% [50 µM] | LOX IMVI melanoma 77.9% [50 µM] | SK-MEL-28 melanoma 91.9% [50 µM] | SK-MEL-2 melanoma 88.1% [50 µM] | EKVX NSCLC 76.5% [50 µM] | SN12C renal 78.3% [50 µM] | UO-31 renal 59% [50 µM] | TK-10 renal 88.2% [50 µM] | CAKI-1 renal 63.2% [50 µM] | A498 renal 89.5% [50 µM]
active: PC-3 prostate -9.05% [50 µM] | CCRF-CEM leukemia -21.3% [50 µM] | MOLT-4 leukemia -5.03% [50 µM]

COc1cc(C(=O)n2nc(N3CCN(C)CC3)c3cc(N)ccc32)cc(OC)c1OC
inactive: HCT-15 colon 37% | HT29 colon 86.8% | SNB-75 CNS 39.9% | SNB-19 CNS 35.2% | U251 CNS 31.2% | PC-3 prostate 50.1% | SK-MEL-5 melanoma 27.3% | UACC-62 melanoma 26.2% | LOX IMVI melanoma 35.5% | SK-MEL-28 melanoma 65.8% | SK-MEL-2 melanoma 70.9% | EKVX NSCLC 34.1% | SN12C renal 39.6% | UO-31 renal 26.4% | TK-10 renal 59.1% | CAKI-1 renal 57.3% | CCRF-CEM leukemia 20.2% | MOLT-4 leukemia 17.3%
active: A498 renal -3.79%

O=S(=O)(NCCNc1cc(-c2c(-c3cccc(O)c3)nc3sccn23)ccn1)c1ccc(C(F)(F)F)cc1
inactive: HCT-15 colon 25.2% | HT29 colon 32.6% | SNB-75 CNS 38.3% | SNB-19 CNS 54.8% | U251 CNS 34.8% | PC-3 prostate 31.4% | UACC-62 melanoma 40.1% | LOX IMVI melanoma 37.8% | SK-MEL-28 melanoma 55.7% | SK-MEL-2 melanoma 43.9% | SN12C renal 35.6% | TK-10 renal 67.9% | ACHN renal 33.2% | CAKI-1 renal 29.3% | A498 renal 40.2% | CCRF-CEM leukemia 25.4%
active: SK-MEL-5 melanoma -2.62% | UO-31 renal -71.8% | MOLT-4 leukemia 9.21%

COc1ccc(C(c2cc(OC)c(OC)c(OC)c2)N2CCN(c3ccccc3)CC2)cc1 (configuration not stated)
inactive: HCT-15 colon 67.6% | HT29 colon 63.5% | SNB-75 CNS 90.2% | SNB-19 CNS 84.1% | U251 CNS 96.4% | PC-3 prostate 73.3% | SK-MEL-5 melanoma 85.2% | UACC-62 melanoma 55.2% | LOX IMVI melanoma 87.3% | SK-MEL-28 melanoma 84.5% | SK-MEL-2 melanoma 69.3% | EKVX NSCLC 99.6% | SN12C renal 101% | UO-31 renal 73.4% | TK-10 renal 106% | A498 renal 89.2% | CCRF-CEM leukemia 82.6% | MOLT-4 leukemia 72.8%

CS(=O)(=O)Nc1cc(-c2ccc3ncnc(Nc4ccc5c(cnn5Cc5ccccn5)c4)c3c2)cnc1Cl
inactive: HCT-15 colon 99.2% | HT29 colon 80.7% | SNB-75 CNS 16.2% | SNB-19 CNS 80.6% | U251 CNS 81.5% | PC-3 prostate 72.8% | SK-MEL-5 melanoma 77.7% | UACC-62 melanoma 61.8% | LOX IMVI melanoma 71% | SK-MEL-28 melanoma 56.1% | SK-MEL-2 melanoma 61.8% | SN12C renal 72.5% | UO-31 renal 64.8% | TK-10 renal 65.5% | ACHN renal 88% | CAKI-1 renal 65.4% | A498 renal 20.4% | CCRF-CEM leukemia 60% | MOLT-4 leukemia 78.7%

— PubChem BioAssay (NCI)
